An excerpt weighted towards active compounds, which were near 4.5% of everything screened.
FXN GAA850 act = FXN promoter activators, primary screen, cell-based, luciferase luminescence, HEK293 lucGAA850; activation, % at 6 µM; HEK293 lucGAA850 FXN promoter luciferase reporter, 24 h; percent of 10 µM SAHA response; actives 0.56% (n = 360,000);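 active = activation above the average of all compounds screened plus 3 SD, cutoff fixed separately per campaign, cut at about 7.5% in these data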;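 note: 0% = DMSO wells and 100% = 10 µM SAHA wells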
hcDAF12 agonist = H. contortus DAF-12 nuclear receptor activators, primary screen, cell-based, luminescence, HEK293, lit1-tk-luc reporter. HEK293 hcDAF-12 lit1-tk-luc reporter; 0% DMSO, 100% Δ7-dafachronic acid. activation, % at 6.8 µM. actives 1.4% (n = 370,000);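 active = activation above the mean of all tested compounds plus 3 SD, cut at about 5.5% in these data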;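 note: 100% = response to 3 µM Δ7-dafachronic acid high control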
ssDAF12 agonist = S. stercoralis DAF-12 nuclear receptor activators, primary screen, cell-based, luminescence, HEK293, GRIP1 co-expression, lit1-tk-luc | Nuclear hormone receptor DAF-12 (Strongyloides stercoralis) | HEK293 ssDAF-12/GRIP1 lit1-tk-luc reporter; % of 3 µM dafachronic acid response | activation, % at 6.8 µM | actives 1% (n = 370,000) | AID 652126, 2013;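 active = activation above the mean over all tested compounds plus 3 SD, cut at about 0.9% in these data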;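 note: 0% = DMSO-only wells and 100% = 3 µM delta7-dafachronic acid wells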
hgDAF-12 ag = H. glycines DAF-12 receptor agonists, primary screen, cell-based, luminescence, HEK293, GAL4 fusion, UAS-luciferase; HEK293 GAL4-hgDAF12 UAS-luciferase reporter, agonist luminescence; normalized to butyrate control; actives 1.8% (n = 370,000); Nuclear hormone receptor DAF-12 (Heterodera glycines), GAL4 fusion; activation, % at 6.8 µM;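 active = activation above a cutoff set at the mean of all screened compounds plus 3 SD, cut at about 10% in these data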;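 note: 0% = DMSO wells and 100% = sodium butyrate wells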
DAX1 inh-1 = DAX1 (NR0B1) inhibitors on StAR promoter, primary screen, cell-based, luminescence, SF-1 (NR5A1), full-length DAX-1; HEK293T StAR-luciferase reporter, SF-1/DAX-1 repression relief; inhibition, % at 6.8 µM; actives 1.1% (n = 370,000); AID 652010, 2013;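 active = inhibition above the mean over all tested compounds plus 3 SD, cut at about 3.6% in these data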;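 note: 0% = DAX-1 cells with DMSO and 100% = cells lacking DAX-1 with DMSO; higher inhibition means more luminescence from relief of DAX-1 repression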
DAX1 inh-2 = DAX1 (NR0B1) inhibitors, primary screen, cell-based, HEK293, Gal4-DAX1, luciferase luminescence | Nuclear receptor subfamily 0 group B member 1 (Homo sapiens), P51843 | HEK293 Gal4-DAX1 luciferase reporter | inhibition, % at 6.75 µM | actives 0.99% (n = 340,000) | AID 504766, 2011;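 active = inhibition above the mean over all tested compounds plus 3 SD, cut at about 4.2% in these data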;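 note: 0% = DAX1-transfected cells with DMSO and 100% = empty-vector control cells with DMSO; inhibition shows as a rise in luminescence from relieved DAX1 repression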
Target sequence (P51843 207-470 limits assumed): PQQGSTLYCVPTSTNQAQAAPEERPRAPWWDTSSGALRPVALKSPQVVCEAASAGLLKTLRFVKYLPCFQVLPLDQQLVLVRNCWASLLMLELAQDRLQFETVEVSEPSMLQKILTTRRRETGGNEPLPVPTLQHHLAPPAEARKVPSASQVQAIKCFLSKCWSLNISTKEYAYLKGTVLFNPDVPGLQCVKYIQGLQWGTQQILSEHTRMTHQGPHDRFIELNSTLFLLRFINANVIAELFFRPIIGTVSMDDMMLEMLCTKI
hgDAF12 conf = H. glycines DAF-12 receptor agonists, confirmation, cell-based, luminescence, HEK293, GAL4-LBD fusion; shares compounds with hgDAF-12 ag; HEK293 GAL4-hgDAF12 luciferase reporter, agonist mode; percent of butyrate response; activation, % at 6.8 µM; actives 80% (n = 3,300);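 active = mean activation over triplicate wells above the hit cutoff derived from the earlier primary screen, cut at about 11% in these data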;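 note: 0% = DMSO low control and 100% = 2 mM sodium butyrate high control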
LXR ag 2 = LXR agonists, Gal4 luciferase reporter, confirmation, counter-screen for hgDAF-12 agonist project, cell-based, luminescence, HEK293, H. glycines campaign | 3,300 tested, under 10 active | shares compounds with hgDAF-12 ag | 24 h | activation, % at 6.8 µM | AID 743051, 2013;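 active = mean activation of the triplicate above a set limit carried over from the primary screen, none filed active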
* = called active by the depositor; x = no result shown.

SMILES | FXN GAA850 act | hcDAF12 agonist | ssDAF12 agonist | hgDAF-12 ag | DAX1 inh-1 | DAX1 inh-2 | hgDAF12 conf | LXR ag 2
C/C(=N\NC(=O)c1cccs1)C(C)(C)C | 4 | 1 | -1 | 18* | 3 | 2 | 1 | 0
CCCC(=O)Nc1ccc(-c2csc(-c3cccnc3)n2)cc1 | 3 | -2 | -2 | 0 | 0 | -1 | x | x
Cc1cc(C)c2c(CN(C)Cc3ccccc3)cc(=O)oc2c1 | x | -2 | 0 | 13* | 1 | x | -2 | 0
Cc1nn(Cc2ccccc2Cl)c(Cl)c1C(=O)NCCc1ccccc1 | 5 | 3 | 0 | 17* | 4.0* | 3 | 15* | 1
Cc1c(C(=O)Nc2ccccc2)cnn1-c1ccccc1 | 3 | 5 | 0 | 10 | 1 | 2 | x | x
CCCc1cc(C(=O)Nc2cc(Br)ccc2O)no1 | 5 | 3 | -2 | 15* | -1 | 0 | 6 | 0
CCCCN(C)S(=O)(=O)c1ccc2[nH]c(=O)oc2c1 | x | -2 | -1 | 0 | 0 | x | x | x
Cc1ccc(C)c(NC(=O)CN2C(=O)CCSc3ccccc32)c1 | x | -4 | -1 | -4 | 0 | x | x | x
COC(=O)[C@H](CC(C)C)N(CCCc1cn(CC2CCCCC2)nn1)S(=O)(=O)c1ccc(F)cc1Br | x | -3 | -2 | -5 | -2 | x | x | x
Cc1ccc(NC(=O)/C=C/c2ccc3c(c2)OCO3)nc1 | 5 | 5 | -1 | 17* | 3 | 1 | 13* | 1
CSc1cccc(NC(=O)c2cnn3ccccc23)c1 | 5 | 5 | 1.7* | 18* | 2 | 2 | 20* | 1
O=C(c1cc(-c2ccccc2O)on1)N1CCCCCC1 | 5 | 3 | 1 | 14* | 2 | 2 | 10 | 0
COc1ccc(C(=O)Nc2ccc([N+](=O)[O-])cn2)c(OC)c1 | 3 | 4 | 0 | 19* | 3 | 4 | 20* | 1
O=C(NCc1ccccc1)/C(=C\c1ccc([N+](=O)[O-])cc1)NC(=O)c1ccco1 | -1 | 0 | 0 | 4 | -1 | 1 | x | x
CC(C)Cc1cc(C(=O)NCc2cccs2)no1 | 3 | 2 | 1 | 19* | 4.3* | 3 | 13* | 0
O=C(NCCc1ccccc1)c1c(F)cccc1F | 4 | 3 | 0 | 14* | 3.9* | 1 | 12* | 1
Cc1cc(NC(=O)c2cccc(Br)c2)n[nH]1 | 4 | 1 | -1 | 5 | 0 | 1 | x | x
CC(=O)Nc1cccc(NC(=O)c2ccc(COc3ccccc3)cc2)c1 | 4 | 3 | 0 | 13* | 2 | 1 | 17* | 1
Fc1ccccc1COc1ccc(Br)cc1CNCC1CCCO1 (configuration not stated) | -2 | -2 | -2 | 4 | -1 | 1 | x | x
NC(CCc1ccccc1)c1csc(Nc2ccccn2)n1 (configuration not stated) | 7 | -1 | -1 | 3 | 1 | x | x | x
CC(C)(C)CCN1CCC[C@H](NC(=O)COc2ccc(F)c(Cl)c2)C1 | x | 1 | -1 | -3 | x | x | x | x
CCOc1ccc(C(=O)Nc2cc(C)on2)cc1 | 4 | 2 | -1 | 14* | 2 | 0 | 14* | 1
COC(=O)CCc1sc(Nc2ccccc2)nc1-c1ccc(OC)cc1 | 7 | 3 | 0 | 14* | 2 | 2 | 13* | 0
COc1cccc(CSc2nc3ccncc3[nH]2)c1 | 2 | 2 | 0 | 15* | 3 | -1 | 14* | 1
Cc1ccc(C(=O)Nc2ccc([N+](=O)[O-])cn2)o1 | -2 | -1 | -1 | 14* | 1 | 0 | 7 | 0
SMILES | FXN GAA850 act | hcDAF12 agonist | ssDAF12 agonist | hgDAF-12 ag | DAX1 inh-1 | DAX1 inh-2 | hgDAF12 conf | LXR ag 2
O=C(NCCN1CCC(Cc2ccccc2)CC1)C1CCCN(S(=O)(=O)c2ccc(Cl)s2)C1 (configuration not stated) | x | -4 | -2 | -1 | -1 | x | x | x
CC(C)=CC(=O)Nc1ccc(Cl)cc1 | 5 | 2 | 1.7* | 19* | 3 | 1 | 12* | 1
O=C(N/N=C/c1ccc([N+](=O)[O-])o1)c1ccc2c(c1)OCO2 | -4 | -6 | -2 | -13 | -6 | -3 | x | x
COc1ccc2c(c1)CN1CN(CC(C)C)S(=O)(=O)CC21 (configuration not stated) | x | 0 | -1 | 0 | -1 | x | x | x
COC(=O)c1ccnc(SCC(=O)c2ccccc2)c1 | 5 | 3 | 1 | 18* | 2 | 2 | 14* | 0
Cc1ccnc(NC(=O)C2COc3ccccc3O2)c1 (configuration not stated) | 5 | 3 | 0 | 14* | 3.8* | 3 | 17* | 1
CCOc1ccc2nc(NC(=O)c3ccco3)sc2c1 | 1 | 5 | 0 | 16* | 2 | -4 | 17* | 1
O=c1c2c(nc3cc(-c4cccc(F)c4)[nH]n13)CCC2 | 5 | 4 | 0 | 20* | 3 | 1 | 17* | 1
c1ccc(CSc2ccc(-c3ccco3)nn2)cc1 | 5 | 1 | 0 | 15* | 2 | 1 | 15* | 1
COc1cc(/C=C/c2cc[n+](C)cc2)ccc1OCC(=O)Nc1ccccc1 | -2 | 1 | -1 | 1 | 0 | 2 | x | x
Cn1c(SCC(=O)N/N=C/c2ccco2)nc2ccccc21 | -1 | -2 | -1 | 0 | 1 | -1 | x | x
CCCC[C@H](C(=O)N(CC)c1ccccc1)[C@@H](O)c1ccc(Cl)cc1 | x | -2 | 0 | 2 | -1 | x | x | x
O=C(Nc1ccccc1Br)c1ccc2nccnc2c1 | 3 | 2 | 0 | 15* | 1 | 1 | 11* | 0

Source: PubChem (The Scripps Research Institute Molecular Screening Center)
